Source: PubChem BioAssay (Tox21)
Where “and” joins values, the source holds several entries; their conditions need not be identical. Equal entries are not always repeated. Results filed as inconclusive are left out. The source holds several records for some structures; these can differ, active in one and inactive in another. Calls of active or inactive are those of the source. Unless noted, calls come from the whole dose curve; as a rule, active = well fitted curve in the direction sought with a large enough effect in the repeat runs; inconclusive = weak or mixed curves; inactive = no such curve, though single readings can be large; an effect the other way counts as inactive or inconclusive.

Key:
[1] = qHTS assay to identify small molecule antagonists of the glucocorticoid receptor (GR) signaling pathway - cell viability counter screen (AID 720693); note: nearly all actives have a fitted effect of over 55% in size
[2] = qHTS assay for identifying genotoxic compounds that show differential cytotoxicity against isogenic chicken DT40 cell lines with known DNA damage response pathways - wild type cell line (AID 743012); note: nearly all actives have a fitted effect of over 60% in size
Summary of the method: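 300 wt DT40 cells/well; cpd (DMSO) pintool-transferred after ~0.5 h at 37 C/5% CO2; 40 h incubation; CellTiter-Glo added, 30 min RT; luminescence read.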

[3] = qHTS assay for identifying genotoxic compounds that show differential cytotoxicity against isogenic chicken DT40 cell lines with known DNA damage response pathways - Rev3 mutant cell line (AID 743014); note: nearly all actives have a fitted effect of over 55% in size
[4] = qHTS assay for identifying genotoxic compounds that show differential cytotoxicity against isogenic chicken DT40 cell lines with known DNA damage response pathways - Rad54/Ku70 mutant cell line (AID 743015); note: nearly all actives have a fitted effect of over 60% in size
[5] = qHTS assay to identify small molecule antagonists of the androgen receptor (AR) signaling pathway - cell viability counter screen (AID 743033; note: nearly all actives have a fitted effect of over 45% in size)
[6] = qHTS assay to identify small molecule antagonists of the androgen receptor (AR) signaling pathway using the MDA cell line - cell viability counter screen (AID 743041; note: nearly all actives have a fitted effect of over 45% in size)
Summary of the method: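 Viability read by CellTiter-Fluor fluorescence in the same wells as the antagonist screen, added after 15.5 h of a 16 h, 37C exposure. Human breast carcinoma MDA-kb2 AR-luc cells, compounds co-dosed with agonist R1881.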

[7] = biological target: Androgen receptor (Homo sapiens) (UniProt P10275); experiment: qHTS assay to identify small molecule agonists of the androgen receptor (AR) signaling pathway using the MDA cell line (AID 743040; note: nearly all actives have a fitted effect of over 20% in size)
Sequence of Androgen receptor (Homo sapiens) (P10275 whole entry, looked up): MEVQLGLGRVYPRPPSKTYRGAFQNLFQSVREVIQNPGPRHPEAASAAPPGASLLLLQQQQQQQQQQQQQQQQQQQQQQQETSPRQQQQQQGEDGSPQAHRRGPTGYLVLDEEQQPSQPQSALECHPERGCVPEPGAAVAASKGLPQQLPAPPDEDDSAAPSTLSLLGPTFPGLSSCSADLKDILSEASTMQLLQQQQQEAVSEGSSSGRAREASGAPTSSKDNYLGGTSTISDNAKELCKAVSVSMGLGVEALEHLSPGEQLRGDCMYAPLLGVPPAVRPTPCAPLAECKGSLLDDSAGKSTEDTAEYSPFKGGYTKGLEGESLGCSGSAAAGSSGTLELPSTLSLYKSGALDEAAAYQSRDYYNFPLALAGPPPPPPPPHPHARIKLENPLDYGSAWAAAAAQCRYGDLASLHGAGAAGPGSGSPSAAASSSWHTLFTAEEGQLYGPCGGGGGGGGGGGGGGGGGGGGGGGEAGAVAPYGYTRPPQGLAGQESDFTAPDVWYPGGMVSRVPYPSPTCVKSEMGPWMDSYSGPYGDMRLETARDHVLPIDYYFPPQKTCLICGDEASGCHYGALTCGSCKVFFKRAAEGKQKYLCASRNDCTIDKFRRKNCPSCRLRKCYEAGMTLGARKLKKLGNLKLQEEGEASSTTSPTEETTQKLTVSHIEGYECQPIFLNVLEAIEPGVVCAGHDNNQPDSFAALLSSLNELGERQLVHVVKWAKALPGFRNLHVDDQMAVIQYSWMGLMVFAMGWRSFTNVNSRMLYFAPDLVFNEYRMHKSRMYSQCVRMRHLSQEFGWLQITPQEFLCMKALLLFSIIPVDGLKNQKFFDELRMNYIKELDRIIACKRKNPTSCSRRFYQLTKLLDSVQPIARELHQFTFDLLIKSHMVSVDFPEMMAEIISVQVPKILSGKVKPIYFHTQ
Summary of the method: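 Luciferase agonist assay: 16 h compound exposure at 37C without CO2 in MDA-kb2 AR-luc cells, whose MMTV promoter responds to both AR and GR. Luminescence measured after 30 min room-temperature incubation with ONE-Glo.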

[8] = biological target: Androgen receptor (Homo sapiens) (UniProt P10275); experiment: qHTS assay to identify small molecule antagonists of the androgen receptor (AR) signaling pathway using the MDA cell line (AID 743042; note: nearly all actives have a fitted effect of over 55% in size)
Summary of the method: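 Antagonist mode: compounds plus R1881 agonist added to MDA-kb2 AR-luc cells, incubated 16 h at 37C. Luciferase reporter luminescence quantified, with multiplexed CellTiter-Fluor readout for cell viability.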

[9] = biological target: Androgen receptor (Homo sapiens) (UniProt P10275); experiment: qHTS assay to identify small molecule agonists of the androgen receptor (AR) signaling pathway (AID 743036; active = well fitted activation curve with a large enough effect in the signal ratio in the repeat runs, with a control signal flat, not every such curve was filed as active; the % refers to the signal ratio)
Summary of the method: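 AR-UAS-bla HEK293 cells, plated 4 h before dosing, were treated with compound for 16 h at 37C. beta-Lactamase reporter read after 2 h with LiveBLAzer B/G FRET substrate at room temperature.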

[10] = biological target: Androgen receptor (Homo sapiens) (UniProt P10275); experiment: qHTS assay to identify small molecule antagonists of the androgen receptor (AR) signaling pathway (AID 743035; active = well fitted inhibition curve with a large enough effect in the signal ratio in the repeat runs, not every such curve was filed as active; the % refers to the signal ratio)
Summary of the method: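 In this cell-based reporter screen, compounds were tested in concentration series against R1881-activated HEK293 cells expressing beta-lactamase under UAS control; after 16 h at 37C, FRET substrate was added and fluorescence read 2 h later.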

Measured: Potency
Potency is the fitted concentration of half-maximal effect.

Clc1ccc(CO/N=C(\Cn2ccnc2)c2ccc(Cl)cc2Cl)c(Cl)c1
inactive: [1] | [5] | [6]
active: [2] 13.3 µM | [3] 26.6 µM | [4] 21.1 µM

N#CSCSC#N
inactive: [7]
active: [1] 22.4 µM and 21.7 µM | [2] 5.57 µM and 1.21 µM | [3] 1.98 µM and 1.91 µM | [4] 3.51 µM and 1.52 µM | [5] 22.4 µM and 24.3 µM | [6] 62.5 µM and 60.5 µM | [8] 55.7 µM and 60.5 µM

ClCc1ccc(Cl)cc1Cl
inactive: [1] | [2] | [3] | [4] | [5] | [6]

ClC1=C(Cl)C2(Cl)C3C(Cl)C=CC3C1(Cl)C2(Cl)Cl (stereo unspecified)
inactive: [1] | [5] | [6]
active: [3] 30.6 µM | [4] 68.6 µM
inactive and 48.6 µM (active): [2]

O=C1c2ccccc2C(=O)C1C(=O)C(c1ccccc1)c1ccc(Cl)cc1 (stereo unspecified)
active: [1] 19.5 µM | [2] 27.3 µM | [3] 27.3 µM | [4] 21.7 µM | [5] 13.8 µM | [8] 15.4 µM
inactive: [9] | [7]

FC(Cl)(Cl)Cl
active: [9] 12.3 µM | [7] 1.36 µM
inactive: [1] | [2] | [3] | [4] | [5] | [10] | [6] | [8]

CCCCCCCCCCCCCN1CC(C)OC(C)C1 (stereo unspecified)
active: [2] 54.5 µM | [3] 27.3 µM | [4] 30.6 µM
inactive: [1] | [5] | [6]

c1ccc2cc3c(cc2c1)-c1cccc2cccc-3c12
inactive: [1] | [2] | [3] | [4] | [5] | [7] | [6]

CCN
inactive: [1] | [2] | [3] | [4] | [5] | [6]

CC1(C)CN=C(NN=C(/C=C/c2ccc(C(F)(F)F)cc2)/C=C/c2ccc(C(F)(F)F)cc2)NC1
active: [1] 24.5 µM | [2] 4.33 µM | [3] 3.86 µM | [4] 4.33 µM | [5] 21.9 µM
inactive: [7]

CC1(c2ccc(Oc3ccccc3)cc2)OC(=O)N(Nc2ccccc2)C1=O (stereo unspecified)
active: [1] 22 µM | [2] 1.09 µM | [3] 0.869 µM | [4] 0.774 µM | [5] 24.7 µM | [6] 27.5 µM

CC(C)OC(=O)C(O)(c1ccc(Cl)cc1)c1ccc(Cl)cc1
active: [2] 8.63 µM | [3] 6.86 µM | [4] 7.7 µM
inactive: [1]

ClC1=C(Cl)C2(Cl)C3C(Cl)C(Cl)CC3C1(Cl)C2(Cl)Cl (stereo unspecified)
inactive: [1] | [9] | [7] | [6] | [8]
inactive and 21.7 µM (active): [2]
active: [3] 30.6 µM | [4] 24.3 µM | [5] 49 µM | [10] 48.8 µM and 43.6 µM

Fc1ccc(Oc2ccnc3cc(Cl)cc(Cl)c23)cc1
active: [2] 61.1 µM | [3] 68.6 µM | [4] 61.1 µM
inactive: [1] | [5]

Cn1cc(C2=C(c3cn(C4CCN(Cc5ccccn5)CC4)c4ccccc34)C(=O)NC2=O)c2ccccc21
inactive: [1] | [2] | [3] | [4] | [5] | [6]

CC1(C)C(/C=C(\Cl)C(F)(F)F)C1C(=O)OC(C#N)c1cccc(Oc2ccccc2)c1 (stereo unspecified)
inactive: [1] | [2] | [3] | [4] | [5] | [6]

CC(C)CC(C)Nc1ccc(Nc2ccccc2)cc1 (stereo unspecified)
active: [1] 48.2 µM | [2] 26.8 µM | [3] 16.9 µM | [4] 15.1 µM | [5] 21.5 µM

CC(C)CC(C)(c1ccc(O)cc1)c1ccc(O)cc1
active: [1] 49 µM | [3] 27.4 µM and 38.6 µM | [4] 54.6 µM | [5] 55.1 µM
inactive: [2]

C[C@H]1O[C@@H](O[C@H]2[C@@H](O)C[C@H](O[C@H]3[C@@H](O)C[C@H](O[C@H]4CC[C@@]5(C)[C@H](CC[C@@H]6[C@@H]5CC[C@]5(C)[C@@H](C7=CC(=O)OC7)CC[C@]65O)C4)O[C@@H]3C)O[C@@H]2C)C[C@H](O)[C@@H]1O
active: [1] 477 nM and 98.3 nM | [2] 422 nM and 388 nM | [3] 473 nM and 218 nM | [4] 473 nM and 308 nM | [5] 95.2 nM and 22 nM | [10] 425 nM and 124 nM
inactive: [6] | [8]

CC(C)Oc1cccc(NC(=O)c2ccccc2C(F)(F)F)c1
inactive: [1] | [5]
active: [2] 15.4 µM | [3] 15.4 µM | [4] 30.6 µM

ClC(Cl)=C(c1ccc(Cl)cc1)c1ccc(Cl)cc1
inactive: [1] | [2] | [3] | [4] | [5] | [6]

Cc1cc(C)c(C2=C(OC(=O)CC(C)(C)C)C3(CCCC3)OC2=O)c(C)c1
inactive: [1] | [2] | [3] | [4] | [5] | [6]

C=CC(=O)OCC(COC(=O)C=C)(COC(=O)C=C)COC(=O)C=C
active: [1] 8.71 µM | [2] 0.77 µM | [3] 0.969 µM | [4] 0.686 µM | [5] 6.92 µM | [10] 4.36 µM | [6] 7.7 µM | [8] 1.93 µM
inactive: [7]

C[C@@H]1O[C@@H](O[C@@H]2C=C3CC[C@@H]4[C@H](CC[C@]5(C)[C@@H](c6ccc(=O)oc6)CC[C@]45O)[C@@]3(C)CC2)[C@H](O)[C@H](O)[C@H]1O
inactive: [6]
active: [1] 0.091 µM | [2] 0.127 µM | [3] 0.101 µM | [4] 0.127 µM | [5] 0.0057 µM

BrC(Br)Br
inactive: [1] | [2] | [3] | [4] | [5] | [6]

CC(C)OC(=S)S
inactive: [1] | [6]
active: [2] 24.3 µM | [3] 27.3 µM | [4] 24.3 µM | [5] 17.4 µM

N#CCCSCCC#N
inactive: [1] | [2] | [3] | [4] | [5] | [10] | [7] | [6] | [8]

CN(C)[C@@H]1C(=O)C(C(N)=O)=C(O)[C@@]2(O)C(=O)C3=C(O)c4c(O)ccc(Cl)c4[C@@](C)(O)[C@H]3C[C@@H]12
inactive and 62.4 µM (active): [4]
inactive and 55.6 µM (active): [3]
inactive: [1] | [2] | [5] | [6]

CC(C)(O)c1cnn2c(-c3ccc(F)c(-c4c(F)cccc4C#N)c3)cnc2n1
inactive: [1] | [5] | [7] | [8]
active: [2] 48.6 µM | [3] 30.6 µM | [4] 21.7 µM

CC(C)[C@H](C(=O)OC(C#N)c1cccc(Oc2ccccc2)c1)c1ccc(OC(F)F)cc1 (stereo partly specified)
active: [2] 24.3 µM | [3] 34.4 µM | [4] 27.3 µM
inactive: [1] | [5] | [6]

C=CCC1=C(C)C(OC(=O)C2C(C=C(C)C)C2(C)C)CC1=O (stereo unspecified)
active: [1] 46.3 µM | [2] 10.3 µM | [3] 16.8 µM | [4] 18.7 µM

CCOCn1c(-c2ccc(Cl)cc2)c(C#N)c(Br)c1C(F)(F)F
active: [1] 3.47 µM | [2] 1.93 µM | [3] 2.17 µM | [4] 1.54 µM | [5] 0.871 µM | [6] 3.86 µM

CCCCCCCCCCCCCC[P+](CCCCCC)(CCCCCC)CCCCCC (tested in a mixture with another compound)
active: [1] 2.75 µM | [2] 3.44 µM | [3] 3.86 µM | [4] 3.06 µM | [5] 1.95 µM | [6] 4.33 µM

COc1ccc(OC)c(CC(C)N)c1 (stereo unspecified)
inactive: [1] | [2] | [3] | [4] | [5] | [6]

CC(c1ccc(O)cc1)c1ccc(O)cc1
inactive: [1] | [2] | [3] | [4] | [5] | [6]

O=[N+]([O-])c1ccc(Oc2ccc(C(F)(F)F)cc2[N+](=O)[O-])cc1
active: [2] 19.3 µM | [3] 17.2 µM | [4] 24.3 µM
inactive: [1] | [5] | [6]

CCCCCCCCCCCCCCCC[N+](C)(C)C
active: [1] 23.9 µM and 26.6 µM and 34.7 µM | [2] 473 nM and 934 nM and 969 nM | [3] 596 nM and 417 nM and 770 nM | [4] 841 nM and 1.05 µM and 969 nM | [5] 21.1 µM and 27.5 µM | [6] 61.1 µM

Cc1cc(C(C)(C)c2cc(C)c(O)c(C)c2)cc(C)c1O
active: [1] 42.2 µM | [3] 26.4 µM | [4] 26.4 µM | [5] 26.6 µM | [8] 29.6 µM
inactive: [7] | [6]

COc1cc(N)c(Cl)cc1C(=O)NC1CN2CCC1CC2 (stereo unspecified)
inactive: [1] | [2] | [3] | [5] | [6]

Cc1cc(C)cc(OP(=O)(Oc2cc(C)cc(C)c2)Oc2cc(C)cc(C)c2)c1
inactive: [1] | [3] | [4] | [5]

c1ccc2c(c1)[nH]c1cnccc12
inactive: [1] | [2] | [5] | [6]

CC(Cc1ccc(C(C)(C)C)cc1)CN1C[C@@H](C)O[C@@H](C)C1 (stereo partly specified)
inactive: [1] | [6]
active: [2] 9.69 µM | [3] 5.45 µM | [4] 4.86 µM

O=c1[nH]c2ccccc2n1C1CCN(CCCC(c2ccc(F)cc2)c2ccc(F)cc2)CC1
inactive and 17.4 µM (active): [5]
active: [1] 5.49 µM | [3] 10.6 µM and 21.7 µM | [4] 8.41 µM and 9.69 µM
inactive: [6]
